# In PubChem BioAssay AID488940 (National Center for Advancing Translational Sciences (NCATS), 2010):
# The source made the active and inactive calls. The call rests on the fitted dose curve.
# Molecular target: DNA repair nuclease/redox regulator APEX1 (Homo sapiens) (UniProt P27695)
# Assay: Radiotracer Incision Assay (RIA) for Inhibitors of Human Apurinic/apyrimidinic Endonuclease 1 (APE1)
# Conditions: Recombinant APE1, radiolabeled AP-DNA incision, gel
# Description: The apurinic/apyrimidinic endonuclease APE1 is the primary mammalian enzyme responsible for the removal of abasic (or AP) sites in DNA and functions centrally in the base excision DNA repair (BER) pathway. […] Thus, targeting APE1 could improve the efficacy of current treatment paradigms by promoting selective sensitization or protection of diseased and normal cells, respectively. This secondary Radiotracer Incision Assay was implemented to validated hits from the primary screen (AID 2517).
# Recombinant wild type APE1 protein was purified as previously described (Erzberger et al., NAR, 1998). Fifty pg of APE1 (~140 pM) was incubated without (positive control containing 1% DMSO) or with 100 microM of the indicated inhibitor at room temperature in RIA buffer (50 mM Tris pH 7.5, 25 mM NaCl, 1mM MgCl2, 1 mM DTT, 0.01% Tween -20) for 15 min. One-half pmol of 32P 5'-radiolabeled AP-DNA substrate (18 mer) was added to a 10 microL final volume (see Wilson et al., JBC, 1995), and the reactions were incubated at 37 °C for 5 min and stopped by adding stop buffer (0.05% Bromophenol blue/ Xylene cyanol dissolved in 95% formamide, 20 mM EDTA) and heating at 950C for 10 min. Intact substrate was separated from incised product on a 15% polyacrylamide denaturing gel in tris boric acid EDTA buffer. Following electrophoresis, the gel was subjected to standard phosphoimager analysis using the ImageQuant 5.2 software, and the percent incision activity (amount of substrate converted to product) was calculated.
# Sequence of DNA repair nuclease/redox regulator APEX1 (Homo sapiens) (P27695 whole entry, looked up): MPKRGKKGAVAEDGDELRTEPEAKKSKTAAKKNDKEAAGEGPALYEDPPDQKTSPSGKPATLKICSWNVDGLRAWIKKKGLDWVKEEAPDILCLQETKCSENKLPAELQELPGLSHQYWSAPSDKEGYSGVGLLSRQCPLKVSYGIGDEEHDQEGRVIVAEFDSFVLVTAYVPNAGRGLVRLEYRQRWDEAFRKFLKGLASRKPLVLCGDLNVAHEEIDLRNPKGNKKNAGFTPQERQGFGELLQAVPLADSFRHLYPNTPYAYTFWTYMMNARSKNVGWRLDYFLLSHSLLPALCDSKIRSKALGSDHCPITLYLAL
row,SMILES,Potency
1,CC(=O)Nc1sc2c(c1-c1nc3ccccc3o1)CCN(C(C)C)C2,13 µM (active)
2,CC(=O)Nc1sc2c(c1-c1nc3ccccc3s1)CCN(C(C)C)C2,19 µM (active)
3,CC(=O)Nc1sc2c(c1-c1nc3ccccc3s1)CCN(C)C2,5 µM (active)
4,CC(=O)Nc1sc2c(c1-c1nc(-c3ccccc3)cs1)CCN(C(C)C)C2,3 µM (active)
5,CC(=O)Nc1sc2c(c1-c1nc3ccccc3s1)CCCNC2,7 µM (active)
6,CC(=O)Nc1sc2c(c1-c1nc3ccccc3s1)CN(C(C)C)C2,4 µM (active)
7,CC(=O)Nc1sc2c(c1-c1nc3ccccc3s1)CCN(C(C)C)CC2,13 µM (active)
8,CC(=O)Nc1sc2c(c1-c1nc3ccccc3s1)CCNC2,5 µM (active)
9,CC(=O)Nc1sc2c(c1-c1nc3ccccc3s1)CCCN(C(C)C)C2,14 µM (active)
10,CC(=O)Nc1sc2c(c1-c1nc3ccccc3s1)CCN(C(C)=O)C2,5 µM (active)
11,CC(=O)Nc1sc2c(c1-c1nc3ccccc3s1)CCS(=O)(=O)C2,77 µM (active)
12,O=C(Nc1sc2c(c1-c1nc3ccccc3s1)CCNC2)C(F)F,4 µM (active)
